The values below come from article PMC5700166.

Where a chain is given by its changes, count along the chain named.

Assay in all cases: protein-binding microarray (PBM); PBM: ~300 nM protein, 6 mM HEPES pH 7.8, 80 mM KCl, 0.5 mM EDTA, 0.5 mM EGTA, 6% glycerol, 35 ng/ul poly-dIdC, 1% milk, 1 h, room temperature; Ap Aiptasia and Nv Nematostella (sea anemones) / Co Capsaspora / Aq Amphimedon (sponge) / Dm Drosophila / Hu human; RHD is the Rel homology domain; high values mean tight binding
Common to all, as to conditions: dsDNA, one strand shown

One assay concerns the target T1, GST-Ap-NF-kB RHD (Exaiptasia pallida (Aiptasia), UniProt A0A913YAJ5 2-422).
T1 sequence: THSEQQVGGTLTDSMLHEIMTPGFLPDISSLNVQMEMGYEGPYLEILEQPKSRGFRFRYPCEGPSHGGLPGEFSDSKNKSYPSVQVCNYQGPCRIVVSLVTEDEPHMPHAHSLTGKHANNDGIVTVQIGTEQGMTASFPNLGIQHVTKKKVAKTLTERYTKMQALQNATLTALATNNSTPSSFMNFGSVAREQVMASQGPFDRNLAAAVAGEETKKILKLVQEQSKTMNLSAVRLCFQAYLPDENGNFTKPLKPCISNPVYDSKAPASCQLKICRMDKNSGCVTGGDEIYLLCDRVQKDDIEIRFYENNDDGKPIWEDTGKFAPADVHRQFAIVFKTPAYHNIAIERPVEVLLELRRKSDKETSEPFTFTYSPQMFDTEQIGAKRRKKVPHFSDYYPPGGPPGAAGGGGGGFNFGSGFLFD

In assay [1] the target is T2, GST-Nv-NF-kB (Cys allele) (Nematostella vectensis, UniProt E5G601 2-411).
T2 sequence: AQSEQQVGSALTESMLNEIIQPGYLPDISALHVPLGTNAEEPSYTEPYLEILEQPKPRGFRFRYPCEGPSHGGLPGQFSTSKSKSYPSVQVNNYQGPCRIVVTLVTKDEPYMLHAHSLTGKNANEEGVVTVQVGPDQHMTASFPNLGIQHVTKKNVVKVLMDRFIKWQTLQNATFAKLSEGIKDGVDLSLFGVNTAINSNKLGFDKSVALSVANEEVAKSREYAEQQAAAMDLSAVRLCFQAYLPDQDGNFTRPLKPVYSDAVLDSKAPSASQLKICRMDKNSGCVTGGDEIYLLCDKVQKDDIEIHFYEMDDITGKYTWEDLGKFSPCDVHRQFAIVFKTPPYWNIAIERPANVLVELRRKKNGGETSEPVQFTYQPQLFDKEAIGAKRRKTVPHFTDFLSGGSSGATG

For assay [2], the target named is T3, GST-Nv-NF-kB (Ser allele) (Nematostella vectensis, UniProt A7UNT2 2-411).
T3 sequence: T2 sequence with Q21R, C66S, S207N, E215Q, V217A, E225K, A268E, D399E

A further assay deals with T4, GST-Co-NF-kB (Capsaspora owczarzaki, UniProt F1ARL5 200-546).
T4 sequence: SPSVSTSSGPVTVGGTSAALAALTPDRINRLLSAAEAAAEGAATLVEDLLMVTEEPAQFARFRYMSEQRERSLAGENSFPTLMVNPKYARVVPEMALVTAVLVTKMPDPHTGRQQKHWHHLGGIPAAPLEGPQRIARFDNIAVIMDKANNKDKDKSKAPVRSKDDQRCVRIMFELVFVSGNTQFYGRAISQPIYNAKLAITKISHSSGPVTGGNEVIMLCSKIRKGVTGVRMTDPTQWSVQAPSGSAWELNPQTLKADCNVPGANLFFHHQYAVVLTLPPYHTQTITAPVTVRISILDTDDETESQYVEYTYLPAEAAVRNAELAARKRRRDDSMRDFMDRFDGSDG

The target in the next assay is T5, GST-Dm-Relish (Drosophila melanogaster, UniProt Q94527 99-473).
T5 sequence: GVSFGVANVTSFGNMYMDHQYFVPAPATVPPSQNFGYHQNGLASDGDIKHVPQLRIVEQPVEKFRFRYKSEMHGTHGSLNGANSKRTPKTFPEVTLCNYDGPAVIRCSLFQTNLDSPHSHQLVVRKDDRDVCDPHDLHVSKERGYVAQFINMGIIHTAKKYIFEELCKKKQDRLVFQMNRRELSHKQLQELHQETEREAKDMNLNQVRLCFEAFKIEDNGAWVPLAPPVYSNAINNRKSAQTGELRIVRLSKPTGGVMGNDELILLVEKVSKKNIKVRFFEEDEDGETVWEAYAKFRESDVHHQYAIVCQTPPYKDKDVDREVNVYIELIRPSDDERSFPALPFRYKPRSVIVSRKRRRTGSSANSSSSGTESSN

The next assay has as its target T6, GST-Aq-NF-kB (Amphimedon queenslandica, UniProt A9Y5G7 2-389).
T6 sequence: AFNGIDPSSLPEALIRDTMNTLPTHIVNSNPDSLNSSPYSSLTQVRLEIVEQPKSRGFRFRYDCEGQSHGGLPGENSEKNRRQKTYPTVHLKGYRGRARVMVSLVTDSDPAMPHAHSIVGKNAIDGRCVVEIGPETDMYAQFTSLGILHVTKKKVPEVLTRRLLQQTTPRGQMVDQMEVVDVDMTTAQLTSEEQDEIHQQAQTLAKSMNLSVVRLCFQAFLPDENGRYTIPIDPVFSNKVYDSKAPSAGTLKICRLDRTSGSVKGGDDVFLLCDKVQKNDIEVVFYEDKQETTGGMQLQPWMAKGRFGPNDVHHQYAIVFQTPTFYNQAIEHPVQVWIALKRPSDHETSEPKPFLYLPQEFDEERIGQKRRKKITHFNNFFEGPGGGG

The next assay concerns the target GST-Hu-p50 (Homo sapiens, UniProt P19838 7-356).

Chain of GST-Hu-p50 (P19838 7-356): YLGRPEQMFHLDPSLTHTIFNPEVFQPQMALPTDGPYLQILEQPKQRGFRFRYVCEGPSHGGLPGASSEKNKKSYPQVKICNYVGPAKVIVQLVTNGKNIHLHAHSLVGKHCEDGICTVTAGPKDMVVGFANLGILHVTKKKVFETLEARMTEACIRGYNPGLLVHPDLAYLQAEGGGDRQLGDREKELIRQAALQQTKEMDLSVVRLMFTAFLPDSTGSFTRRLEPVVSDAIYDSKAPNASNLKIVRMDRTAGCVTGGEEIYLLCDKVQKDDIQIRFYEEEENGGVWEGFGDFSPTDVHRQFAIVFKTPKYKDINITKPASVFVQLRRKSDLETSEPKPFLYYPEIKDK

In the case of “CCGATTAACATCAAATCTTCCCCTGATGTTAATCGGGTCTTGATTCGCTTGACGCTGCTG”, the binding signal with GST-Ap-NF-kB RHD came out at 6.29 z-score; in assay [1], 8.14 z-score; in assay [2], 10.4 z-score; in the assay with GST-Co-NF-kB, 9.84 z-score; with GST-Dm-Relish, 4.74 z-score; in the assay with GST-Aq-NF-kB it was 6.11 z-score. This sequence yielded a binding signal with GST-Hu-p50 of 6.14 z-score.

In the case of “CCGATTAACATCAGATTCCCCCCTGATGTTAATCGGGTCTTGATTCGCTTGACGCTGCTG”, the binding signal was found to be 8.5 z-score with GST-Ap-NF-kB RHD; 7.01 z-score in assay [1]; 8.24 z-score in assay [2]; 10 z-score with GST-Co-NF-kB; 6.72 z-score in the assay with GST-Dm-Relish; 6.38 z-score with GST-Aq-NF-kB. In the assay with GST-Hu-p50, the binding signal amounted to 7.1 z-score.

In the case of “CCGATTAACATCAGACTTCCCCCTGATGTTAATCGGGTCTTGATTCGCTTGACGCTGCTG”, the binding signal with GST-Ap-NF-kB RHD turned out to be 7.28 z-score; in assay [1] it was 7.38 z-score; in assay [2], 7.81 z-score; with GST-Co-NF-kB it was 7.84 z-score; with GST-Dm-Relish it was 7.18 z-score; with GST-Aq-NF-kB, 6.8 z-score. Moreover, the binding signal in the assay with GST-Hu-p50 is 6.2 z-score.

“CCGATTAACATCAGGGCCTCCCCTGATGTTAATCGGGTCTTGATTCGCTTGACGCTGCTG”: the binding signal turned out to be 6.07 z-score with GST-Ap-NF-kB RHD; 4.43 z-score in assay [1]; 3.22 z-score in assay [2]; 2.08 z-score in the assay with GST-Co-NF-kB; 7.13 z-score with GST-Dm-Relish; 6.75 z-score in the assay with GST-Aq-NF-kB. In the assay with GST-Hu-p50, this sequence registered a binding signal of 3.91 z-score.

As for “CCGATTAACATCACTAGTTTCCCTGATGTTAATCGGGTCTTGATTCGCTTGACGCTGCTG”, the binding signal turned out to be 3.06 z-score with GST-Ap-NF-kB RHD; 3.43 z-score in assay [1]; 4.61 z-score in assay [2]; 4.16 z-score with GST-Co-NF-kB; 1.28 z-score with GST-Dm-Relish; 3.03 z-score with GST-Aq-NF-kB. This sequence also yielded a binding signal in the assay with GST-Hu-p50 of 2.26 z-score.

Take “CCGATTAACATCAGGGGATCCCCTGATGTTAATCGGGTCTTGATTCGCTTGACGCTGCTG”: the binding signal came to 14.6 z-score with GST-Ap-NF-kB RHD; 11.6 z-score in assay [1]; 12.1 z-score in assay [2]; 7.53 z-score with GST-Co-NF-kB; 10.8 z-score in the assay with GST-Dm-Relish; 11.3 z-score with GST-Aq-NF-kB. The same sequence registered a binding signal with GST-Hu-p50 of 7.87 z-score.

For the sequence “CCGATTAACATCATCAGGGGAAATGATGTTAATCGGGTCTTGATTCGCTTGACGCTGCTG”, the binding signal turned out to be 5.62 z-score in the assay with GST-Ap-NF-kB RHD; 7.05 z-score in assay [1]; 8.79 z-score in assay [2]; 5.8 z-score with GST-Co-NF-kB; 2.39 z-score with GST-Dm-Relish; 4.58 z-score with GST-Aq-NF-kB. The same sequence displayed a binding signal in the assay with GST-Hu-p50 of 5.42 z-score.

Take “CCGATTAACATCAAGGGGGATCCTGATGTTAATCGGGTCTTGATTCGCTTGACGCTGCTG”: the binding signal with GST-Ap-NF-kB RHD turned out to be 8.33 z-score; in assay [1] it was 6.38 z-score; in assay [2], 7.04 z-score; with GST-Co-NF-kB, 3.07 z-score; with GST-Dm-Relish it was 8.84 z-score; with GST-Aq-NF-kB it was 6.34 z-score. In the assay with GST-Hu-p50, this sequence gave a binding signal of 6.91 z-score.

Turning to “CCGATTAACATCAGGGGGGGCTATGATGTTAATCGGGTCTTGATTCGCTTGACGCTGCTG”, the binding signal with GST-Ap-NF-kB RHD is 4.3 z-score; in assay [1], 3.34 z-score; in assay [2] it was 3.58 z-score; in the assay with GST-Co-NF-kB, 5.06 z-score; with GST-Dm-Relish, 4.12 z-score; with GST-Aq-NF-kB, 4.07 z-score. The same sequence showed a binding signal with GST-Hu-p50 of 4.09 z-score.

“CCGATTAACATCAGGGGGGTAGATGATGTTAATCGGGTCTTGATTCGCTTGACGCTGCTG”: the binding signal was 4.07 z-score with GST-Ap-NF-kB RHD; 3.34 z-score in assay [1]; 3.24 z-score in assay [2]; 5.47 z-score with GST-Co-NF-kB; 3.11 z-score with GST-Dm-Relish; 3.59 z-score with GST-Aq-NF-kB. The sequence also gave a binding signal with GST-Hu-p50 of 3.2 z-score.

In the case of “CCGATTAACATCAGAATTTCCCATGATGTTAATCGGGTCTTGATTCGCTTGACGCTGCTG”, the binding signal came to 3.88 z-score with GST-Ap-NF-kB RHD; 5.46 z-score in assay [1]; 4.83 z-score in assay [2]; 4.63 z-score in the assay with GST-Co-NF-kB; 3.42 z-score in the assay with GST-Dm-Relish; 5.17 z-score with GST-Aq-NF-kB. In the assay with GST-Hu-p50, this sequence registered a binding signal of 4.04 z-score.

For “CCGATTAACATCAGGGGCAGTACTGATGTTAATCGGGTCTTGATTCGCTTGACGCTGCTG”, the binding signal in the assay with GST-Ap-NF-kB RHD stood at 2.61 z-score; in assay [1] it was 1.84 z-score; in assay [2], 1.28 z-score; with GST-Co-NF-kB it was 1.64 z-score; in the assay with GST-Dm-Relish it was 3.44 z-score; in the assay with GST-Aq-NF-kB it was 4.35 z-score. Besides, in the assay with GST-Hu-p50, the binding signal is 2.94 z-score.
